Assay results from PubChem BioAssay (NCI).
Values joined by “and” are separate entries in the source; they are usually repeats but may differ in a detail not shown here. Identical values can stand only once. The panel holds about 79,000 compounds, 15% with a hit somewhere; the sample as a whole holds those more often. A structure can be active in one record and inactive in another. Active and inactive are the calls of the source. No stated cut-off is given here; in the data, active means growth inhibition above about 70%; inactive means the rest.

Assays:
[1] = NCI Yeast Anticancer Drug Screen. Data for the rad50 strain (AID 155);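 further: 0% = growth of vehicle-only cultures of the same strain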; details: S. cerevisiae rad50 strain growth inhibition; at 50.0 µM; stronger effect = higher value
Method in brief: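 Relative growth inhibition (compound vs vehicle) was measured in yeast with a defined repair-gene alteration.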

[2] = NCI Yeast Anticancer Drug Screen. Data for the mec2-1 strain (AID 157); details: S. cerevisiae mec2-1 strain, at 50.0 µM, stronger effect = higher value
Method in brief: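 Readout is yeast growth inhibition, normalised to vehicle-treated controls, in the mec2-1 strain exposed to compound.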

[3] = NCI Yeast Anticancer Drug Screen. Data for the sgs1 mgt1 strain (AID 161);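 further: 0% = growth of cultures given vehicle only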; details: S. cerevisiae sgs1 mgt1 strain, at 50.0 µM, stronger effect = higher value
Method in brief: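 Percent growth inhibition was derived by comparing compound-exposed mutant yeast with vehicle-exposed cultures. The strain carries alterations in DNA damage repair.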

[4] = NCI Yeast Anticancer Drug Screen. Data for the cln2 rad14 strain (AID 165);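 further: 0% = growth equal to vehicle treated cultures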; details: S. cerevisiae cln2 rad14 strain, at 50.0 µM, stronger effect = higher value
Method in brief: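 Relative to vehicle controls, growth inhibition of compound-treated cln2 rad14 yeast was recorded.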

[5] = NCI Yeast Anticancer Drug Screen. Data for the bub3 strain (AID 167); details: S. cerevisiae bub3 mutant strain, at 50.0 µM, stronger effect = higher value
Method in brief: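 Screening used yeast with an engineered genetic alteration affecting cell cycle control. Compound-exposed cultures were compared with vehicle cultures, and reduced growth was taken as inhibition.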

[6] = NCI Yeast Anticancer Drug Screen. Data for the mlh1 rad18 strain (AID 175); details: S. cerevisiae mlh1 rad18 strain growth inhibition; at 50.0 µM; stronger effect = higher value
Method in brief: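 Test agents were incubated with a yeast strain of defined genotype (DNA damage repair defect). Inhibition of growth was derived by comparison with vehicle-exposed cultures.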

| SMILES | growth inhibition [1] | growth inhibition [2] | growth inhibition [3] | growth inhibition [4] | growth inhibition [5] | growth inhibition [6] |
| --- | --- | --- | --- | --- | --- | --- |
| CCCCNC(=S)S | -1.1% (inactive) and -33.5% (inactive) | -19.8% (inactive) and -30.9% (inactive) | 0.65% (inactive) and -20.4% (inactive) | -7.65% (inactive) and -14.2% (inactive) | 11% (inactive) and -23.7% (inactive) | -6.9% (inactive) and -22.5% (inactive) |
| CC1=C/C(=C(\c2cc(C)c(O)c(C(=O)O)c2)c2c(Cl)ccc(S(=O)(=O)O)c2Cl)C=C(C(=O)O)C1=O | 25.6% (inactive) and -15.2% (inactive) | 0.1% (inactive) and -0.75% (inactive) | 22.8% (inactive) and -4.2% (inactive) | 21.1% (inactive) and -2.6% (inactive) | -3.05% (inactive) and -7.4% (inactive) | 41.5% (inactive) and -2.55% (inactive) |
| CCOc1ccc(C=O)cc1OC | -29.6% (inactive) and -0.5% (inactive) | -53.1% (inactive) and -10.4% (inactive) | -52.6% (inactive) and 0.25% (inactive) | -6.4% (inactive) and 4.25% (inactive) | -26.9% (inactive) and -0.4% (inactive) | -11.4% (inactive) and 0.1% (inactive) |
| OCC1OCOC2C(CO)OCOC12 (stereo unspecified) | -9.2% (inactive) and -8.3% (inactive) | -21.4% (inactive) and -3.75% (inactive) | -9.95% (inactive) and 15.6% (inactive) | 0.65% (inactive) and -36.2% (inactive) | -13.8% (inactive) and -4.7% (inactive) | -4.7% (inactive) and -3.1% (inactive) |
| N#CC(c1ccc([N+](=O)[O-])cc1)C(CC(=O)c1ccccc1)c1ccccc1 (stereo unspecified) | -1.3% (inactive) and -14.2% (inactive) | -3% (inactive) and -14.6% (inactive) | -15.2% (inactive) and -17.2% (inactive) | -28.3% (inactive) and -46.9% (inactive) | 37.8% (inactive) and 12.6% (inactive) | 36.5% (inactive) and 14.3% (inactive) |
| COc1ccc(/C=C\c2cc(OC)c(OC)c(OC)c2)cc1OC(=O)C(N)CCC(=O)O (stereo unspecified) | -5.3% (inactive) and 8.35% (inactive) | -18.3% (inactive) and -10.8% (inactive) | -0.6% (inactive) and -3.85% (inactive) | 21.9% (inactive) and 6.7% (inactive) | -19.6% (inactive) and 34% (inactive) | 79.2% (active) and 3.3% (inactive) |
| C/C(=N\NC(=O)c1ccncc1)c1ccc(F)cc1 | 3.95% (inactive) and -7.7% (inactive) | 9.55% (inactive) and -14.3% (inactive) | 4.15% (inactive) and -16.4% (inactive) | 3.85% (inactive) and 0.7% (inactive) | 5.5% (inactive) and -28.4% (inactive) | 14.3% (inactive) and -4.6% (inactive) |
| C[n+]1cccc2ccccc21 | -17.1% (inactive) and -14% (inactive) | -11.8% (inactive) and -2.1% (inactive) | -40.5% (inactive) and -8.3% (inactive) | -10.7% (inactive) and -59% (inactive) | 11.5% (inactive) and 6.7% (inactive) | -11.6% (inactive) and -4.15% (inactive) |
| O=C(CCl)NC(Cc1c[nH]c2ccccc12)C(=O)O (stereo unspecified) | -7.95% (inactive) and 9.8% (inactive) | -50.7% (inactive) and -0.75% (inactive) | 1.1% (inactive) and -0.95% (inactive) | 23.3% (inactive) and 14.8% (inactive) | -10.2% (inactive) and 8.7% (inactive) | 4.25% (inactive) and -1.05% (inactive) |
| O=C(O)C1CCCC2C(O)CCC(=O)C12 (stereo unspecified) | -23.5% (inactive) and -14.2% (inactive) | -16.3% (inactive) and -6.8% (inactive) | -12.7% (inactive) and -5.6% (inactive) | -5.45% (inactive) and 4.25% (inactive) | -12.9% (inactive) and -5.9% (inactive) | -29.4% (inactive) and -32% (inactive) |
| COc1ccc(/C=C2/N=C(N/N=C\C(O)C(O)C(O)CO)NC2=O)cc1 (stereo unspecified) | 1% (inactive) and 34.4% (inactive) | 12.4% (inactive) and 17.6% (inactive) | 3.55% (inactive) and 13.3% (inactive) | 26.4% (inactive) and 1.4% (inactive) | -6.95% (inactive) and 21.9% (inactive) | -46% (inactive) and 18.8% (inactive) |
| CC(=O)Nc1ccc(C=O)cc1 | 13.1% (inactive) and 25.1% (inactive) | 3.5% (inactive) and 19.1% (inactive) | 14.8% (inactive) and 24.1% (inactive) | -18.1% (inactive) and 8.75% (inactive) | -4.15% (inactive) and -9.2% (inactive) | 4.9% (inactive) and 28% (inactive) |
| CCOC(=O)C(N)Cc1ccc(O)cc1 (stereo unspecified) | 16% (inactive) and 0.4% (inactive) | 8.05% (inactive) and 6.55% (inactive) | -0.85% (inactive) and -11.8% (inactive) | 6.25% (inactive) and -19.6% (inactive) | 10.7% (inactive) and 1.75% (inactive) | 23.4% (inactive) and -1.7% (inactive) |
| O=C1NC(=O)C(CO)(c2ccccc2)N1 (stereo unspecified) | 14.2% (inactive) and 7.65% (inactive) | 2% (inactive) and -11.6% (inactive) | 6% (inactive) and -1.85% (inactive) | -18.6% (inactive) and 46.5% (inactive) | 0.95% (inactive) and 10.4% (inactive) | 7.2% (inactive) and 21.4% (inactive) |
| O=C(O)C1(O)C[C@@H](O)C(O)[C@H](O)C1 (stereo partly specified) | 4.9% (inactive) and -19.3% (inactive) | 0.15% (inactive) and -14.2% (inactive) | -3.65% (inactive) and -30.1% (inactive) | 21.2% (inactive) and 23.8% (inactive) | -4.65% (inactive) and -2.35% (inactive) | 3.6% (inactive) and -2.65% (inactive) |
| C=CCOC(=O)C(C)OC(=O)C(C)O (stereo unspecified) | 35.3% (inactive) and 15.3% (inactive) | 11.8% (inactive) and 10.6% (inactive) | 13.6% (inactive) and -3.75% (inactive) | 11.6% (inactive) and -4% (inactive) | 6.85% (inactive) and -0.4% (inactive) | 9.85% (inactive) and 1.9% (inactive) |
